PriA SSB inh – inhibitors of Klebsiella pneumoniae PriA binding to SSB C-terminal tail, primary screen, biochemical, AlphaScreen | AlphaScreen SSBct-PriA binding, biotinylated peptide | inhibition, % at 33 µM | actives 0.6% (n = 430,000) | AID 1272365, 2023; in the data active = inhibition mostly above about 37%, no sharp cut-off; inactive = mostly below about 20%;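 note: plate controls were negative control peptide for no effect and reference peptide for full effect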
RN4220 kill – growth inhibition of S. aureus RN4220, primary screen, OD600. 16 h. inhibition, % (concentration not given with the values). AID 1259311, 2017. actives 0.33% (n = 330,000); in the data active = inhibition above about 85%;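 note: plate controls were untreated cells for no effect and reference antibiotic for full effect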
Mtb hypoxia rep – PubChem AID 1159583. M. tuberculosis hypoxia-regulated fluorescent reporter, fluorescence. fluorescence inhibition, % (concentration not given with the values). actives 0.1% (n = 300,000); in the data active = fluorescence inhibition mostly above about 23%, no sharp cut-off; inactive = mostly below about 17%
VHR inh abs – VHR1 phosphatase inhibitors, primary screen, biochemical, absorbance, uHTS; recombinant VHR phosphatase, pNPP absorbance; inhibition, % at 13.3 µM; actives 0.52% (n = 290,000); AID 1654, 2009; in the data active = inhibition above about 50%
Target sequence (P51452 whole entry, looked up): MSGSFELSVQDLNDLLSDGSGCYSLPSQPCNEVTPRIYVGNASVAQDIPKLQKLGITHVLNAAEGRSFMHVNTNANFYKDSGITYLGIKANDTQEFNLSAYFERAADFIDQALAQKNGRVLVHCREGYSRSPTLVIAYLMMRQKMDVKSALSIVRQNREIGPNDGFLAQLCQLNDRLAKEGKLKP
Sa ugtP lethal – growth inhibition of ugtP-null S. aureus, primary screen, RN4220 ugtP deletion, OD600; 16 h; growth inhibition, % (no concentration beside the values); actives 0.54% (n = 330,000); AID 1259309, 2017; in the data active = growth inhibition above about 68%;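 note: plate controls were untreated wells for no effect and antibiotic for full effect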
PfHsp40 rescue – rescue of yeast from PfHsp40 toxicity, primary screen, S. cerevisiae, ATP luminescence; growth rescue, % at 12.5 µM; AID 504582, 2011; actives 0.68% (n = 340,000); S. cerevisiae expressing PfHsp40, growth rescue; in the data active = growth rescue above about 28%, passing the limit was not always enough;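 note: yeast W303a lacking pdr1 and pdr3 grown in galactose medium; growth measured after three days at 30 °C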
* marks the source's active call; other numbers are inactive results; . = no result given. The list is not random: actives were taken first. Their share in the collection is about 1.8%.

SMILES	PriA SSB inh	RN4220 kill	Mtb hypoxia rep	VHR inh abs	Sa ugtP lethal	PfHsp40 rescue
O=C(NC(=S)Nc1ccc(N2CCCC2)cc1)c1ccccc1[N+](=O)[O-]	42	1	-1	-14	7	-2
CCSc1nccc(-c2nn(-c3ccc(C)cc3)ccc2=O)n1	-1	4	.	-19	4	1
NC(=O)[C@@H]1CCCNc2c(I)cc([N+](=O)[O-])cc2C(=O)N[C@@H](Cc2ccccc2)C(=O)N[C@@H](Cc2cnc[nH]2)C(=O)N1	41*	.	.	1	.	-1
Cc1ccc(NC(=O)C2C(c3ccccc3)C=CC(c3ccccc3)C2C(=O)O)cc1 (configuration not stated)	-2	-2	.	-18	29	172*
Cc1cccc(C=CC(=O)c2ccc([N+](=O)[O-])o2)c1	.	101*	.	.	100*	.
CN1CCN(C(CNC(=O)Cc2ccc(-c3ccccc3)cc2)c2ccc3c(c2)CCN3C)CC1 (configuration not stated)	72	.	.	.	.	.
O=C(CSc1ccc(-c2ccccn2)nn1)c1ccc([N+](=O)[O-])cc1	13	2	3	-12	-4	95*
Cc1ccc(-c2cc(-c3ccc(C)cc3O)[nH]n2)cc1	-35	-11	9	-10	55	-1
CN1/C(=C\C(=O)Nc2ccc(Br)cc2)C(C)(C)c2ccccc21	0	94*	-2	4	96*	2
Cc1ccc(-c2nc3c(c(=O)n2CC(=O)Nc2ccccc2Cl)CCN(Cc2ccccc2)C3)cc1	5	.	.	.	.	.
O=c1[nH]c(C2CCN(S(=O)(=O)c3ccc4c(c3)OCCO4)CC2)nc2c1nnn2Cc1ccccc1	-1	7	-2	53*	10	-1
CCCN1CCCc2cc(CCNS(=O)(=O)c3cc(C)c(C)cc3OC)ccc21	60*	.	.	.	.	.
Nc1ccccc1Nc1cc(-c2ccccc2)nn1-c1cccc(Cl)c1	59*	-14	10	10	17	-1
O=[N+]([O-])c1ccccc1/C=N/Nc1nnc(-c2ccccc2)c(-c2ccccc2)n1	.	.	.	7	.	42*
NS(=O)(=O)c1ccc(Nc2ccc3cc(S(=O)(=O)N4CCCCC4)ccc3n2)cc1	-15	-1	1	-14	-9	2
NCCNC(=O)c1c(O)c2cccc3c2n(c1=O)CCC3	6	0	13	13	-3	6
Cc1cc2nnc(SCCC(=O)Nc3ccc(C(C)(C)C)cc3)n2c2ccccc12	-13	.	.	.	.	.
Nc1nccc(-c2ccccn2)n1	47	.	.	.	.	.
Cc1ccc(C)c(/C=C/C(=O)c2ccccc(=O)c2O)c1	12	14	5	0	-6	224*
COc1cc(/C=N/n2c(C3CCCCC3)n[nH]c2=S)ccc1O	.	.	.	58*	.	0
CC(C)c1cc(C(C)C)c(C(C)C)c([N+](=O)[O-])c1N	35*	.	.	.	.	.
O=C(NCc1cccnc1)c1ccc([N+](=O)[O-])cc1	-8	5	3	22	12	0
CCOc1cc(CNCc2ccncc2)cc(Br)c1OCc1ccccc1F	-2	4	12	14	92*	0
Cc1ccc(C(=O)OCC(=O)N2CCC(C)CC2)cc1S(=O)(=O)N1CCCCC1	-15	3	4	37	1	0
CC(=O)N1CC(C(=O)Nc2nc(-c3cccnc3)cs2)C1	-18	.	.	.	.	.
SMILES	PriA SSB inh	RN4220 kill	Mtb hypoxia rep	VHR inh abs	Sa ugtP lethal	PfHsp40 rescue
Oc1ccccc1-c1nc2c3ccccc3c3ccccc3c2[nH]1	-13	100*	3	10	98*	-1
CCOc1ccc2nc(N3CCCCCC3)sc2c1	-19	7	14	25	50	13
CCCCN(CC)S(=O)(=O)c1ccc(C(=O)Nc2nnc(-c3ccccc3Cl)o2)cc1	.	100*	-3	21	100*	-1
CCOc1cc(-c2nnc(NC(C)=O)o2)cc(OCC)c1OCC	-7	.	.	.	.	.
CCOc1ccc(S(=O)(=O)NC2CCCCCC2)cc1	-12	4	17	3	6	1
O=C(Nc1ccccc1)Nc1ccno1	1	2	95*	3	-7	1
CN1CCN(CCCN2c3ccccc3Sc3ccc(Cl)cc32)CC1	37	-11	25	-3	-2	0
COc1cc(CCc2ccccc2)c(C(=O)O)c(O)c1C/C=C(/C)CCC=C(C)C	-3	88*	-3	.	100*	3
COc1ccc(C(c2c(O)ccc3ccccc23)N2CCOCC2)c(OC)c1 (configuration not stated)	8	.	.	15	.	410*
Cc1cc(C(F)(F)F)nc(CCNC(=O)Nc2ccc3c(c2)OCO3)n1	44*	.	.	.	.	.
COc1cc(CNc2ccc(C(=O)O)cc2)cc(Br)c1OCC(=O)NC(C)(C)C	-6	6	8	2	4	0
NC(=O)CNC(=O)C1CC2(CC(c3ccc(Cl)cc3)=NO2)CN1C(=O)c1ccccc1 (configuration not stated)	.	7	4	.	3	.
C=CCOC(=O)C1=C(C)NC(=O)NC1c1ccc(Cl)cc1 (configuration not stated)	102*	4	4	12	1	0
Cc1cc2ncn(Cc3cc(Cl)cc4c3OCOC4)c2cc1C	1	.	.	.	.	.
Cc1nnc(C2CCCN(C(=O)c3cccc(Cl)c3)C2)s1 (configuration not stated)	13	.	.	.	.	.
CS(=O)(=O)N1CCN(c2ccc([N+](=O)[O-])c(N3CCOCC3)c2)CC1	4	-16	9	16	-6	0
COc1ccc2oc(C(=O)NCC3CCCO3)c(C)c2c1 (configuration not stated)	-26	3	14	52*	1	0
O=C(NNc1c(Cl)cc(Cl)cc1Cl)c1cccc([N+](=O)[O-])c1	0	2	2	-4	-9	192*
COc1ccc(/C=N\Nc2ccccn2)c(OC)c1	.	.	.	13	.	-2
O=C(O)CC1SC(=NN=C2C(=O)Nc3ccccc32)N(c2ccc(O)cc2)C1=O (configuration not stated)	12	5	-5	.	3	.
Cc1cc(N/N=C/c2ccc(O)c(C)c2O)nc(-c2ccccc2O)n1	.	.	.	-24	.	73*
O=C(CSc1ccc2nnc(-c3ccccc3)n2n1)NCc1ccco1	2	6	-3	9	12	1
O=C(O)c1ccccc1-c1c2cc(I)c(=O)c(I)c-2oc2c(I)c(O)c(I)cc12	15	26	.	.	-4	34*
CCOc1cc(S(=O)(=O)n2cnc3ccccc32)ccc1F	0	.	.	.	.	.
CC(C)c1ccc(-n2c(O)c(/C=N/NC(=O)c3ccccc3O)c(=O)[nH]c2=S)cc1	.	88	15	21	10*	-1
CC1C(OC(=O)CCC(=O)NC(C)(C)CO)O[C@H]2OC3(C)CC[C@H]4[C@H](C)CCC1C24OO3 (some centres not stated)	2	.	.	2	.	122*
C/C(C=NNC(=O)c1nn(C)c(C)c1Br)=C\c1ccccc1	0	4	8	.	2	.
